This is a sample that favours compounds with a hit; in the whole collection about 4.6% have one here.
Peg3 promoter: Peg3 promoter activity inhibition. HeLa PEG-Prom luciferase reporter, luminescence, overnight. inhibition, % at 20 µM. hit rate 1.7% among 360,000;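 active = inhibition of at least 50% at 20 µM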
HIF-2a block: HIF-2a inhibition | hit rate 0.72% among 360,000 | 786-0 RCC cells HIF-2a reporter, luciferase luminescence, overnight | inhibition, % at 18.8 µM | AID 624352;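 active = inhibition of the luminescence signal of 40% or more relative to plate controls, in a single-dose primary screen at 18.75 µM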
ABHD5-PLIN5 inh: inhibitors of human ABHD5-perilipin-5 interaction; Q00G26+Q8WTS1; Split G. princeps luciferase complementation, luminescence, 4 h; inhibition, % at 4 µM; hit rate 0.78% among 360,000;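 active = inhibition above the mean inhibition across every tested compound plus 3 SD, cut at about 22% in these data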;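 also: 0% = DMSO only wells and the 100% control is not disclosed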
KKLEB cytotox: CF airway cell cytotoxicity counter-screen. hit rate 0.36% among 360,000. KKLEB CF airway cells viability, ATPlite luminescence, overnight; active compounds read low; cells stimulated with P. aeruginosa culture filtrate. AID 602141. activity change (cytotoxicity), % at 5 µM;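 active = corrected activity change at or below -50% at 5 µM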
Mdm2-MdmX inh: human Mdm2/MdmX binding inhibition | O15151+Q00987 | SaOS-2 split-luciferase Mdm2/MdmX complementation, luminescence | inhibition, % at 8 µM | hit rate 3% among 330,000;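 active = inhibition of at least 50% at 8 µM in the primary screen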
Target sequence (O15151 whole entry, looked up): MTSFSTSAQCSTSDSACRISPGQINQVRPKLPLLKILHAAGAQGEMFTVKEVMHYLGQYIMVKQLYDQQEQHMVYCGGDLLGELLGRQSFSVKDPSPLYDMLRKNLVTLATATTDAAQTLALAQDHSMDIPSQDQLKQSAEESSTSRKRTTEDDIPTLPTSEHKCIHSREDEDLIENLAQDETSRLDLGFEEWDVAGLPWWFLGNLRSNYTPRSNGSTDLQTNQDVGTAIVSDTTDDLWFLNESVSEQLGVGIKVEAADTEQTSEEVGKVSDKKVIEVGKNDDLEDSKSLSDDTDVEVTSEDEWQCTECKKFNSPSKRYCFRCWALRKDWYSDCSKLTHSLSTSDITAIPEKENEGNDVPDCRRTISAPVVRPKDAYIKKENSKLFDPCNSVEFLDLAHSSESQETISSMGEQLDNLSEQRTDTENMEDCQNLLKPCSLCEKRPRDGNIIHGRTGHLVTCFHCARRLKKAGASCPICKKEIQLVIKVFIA
Target sequence (Q00987 whole entry, looked up): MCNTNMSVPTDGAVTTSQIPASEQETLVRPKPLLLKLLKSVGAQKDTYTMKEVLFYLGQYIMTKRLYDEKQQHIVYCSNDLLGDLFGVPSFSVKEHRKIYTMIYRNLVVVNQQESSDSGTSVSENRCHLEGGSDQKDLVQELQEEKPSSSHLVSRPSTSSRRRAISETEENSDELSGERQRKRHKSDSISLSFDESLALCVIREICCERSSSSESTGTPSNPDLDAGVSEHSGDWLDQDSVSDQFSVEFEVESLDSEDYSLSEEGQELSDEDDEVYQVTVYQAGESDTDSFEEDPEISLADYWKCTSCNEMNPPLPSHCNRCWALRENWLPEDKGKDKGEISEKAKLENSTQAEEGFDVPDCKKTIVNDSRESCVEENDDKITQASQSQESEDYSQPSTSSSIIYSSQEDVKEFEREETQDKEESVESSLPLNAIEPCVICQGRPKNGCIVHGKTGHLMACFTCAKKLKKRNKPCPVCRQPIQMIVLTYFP
CF NFkB inh: inhibitors of cystic fibrosis induced NF-kB | KKLEB NF-kB-GFP reporter, PAF-induced, GFP fluorescence overnight | inhibition, % at 5 µM | hit rate 0.86% among 360,000;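 active = at least 50% inhibition at 5 µM, scaled per plate between neutral and stimulator controls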;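 also: PAF is a Pseudomonas aeruginosa culture filtrate used as stimulus; plate controls were PAF-stimulated DMSO wells for no effect and unstimulated DMSO wells for full effect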
Mdm2 MdmX conf: confirmation of human Mdm2/MdmX interaction inhibitors. Mdm2-MdmX binding, luminescent assay. inhibition, % at 8 µM. hit rate 55% among 10,000. shares compounds with Mdm2-MdmX inh; in the data active = inhibition above about 40%
Full FLuc ctr: counter-screen for Mdm2/MdmX inhibitors: full-length luciferase. shares compounds with Mdm2-MdmX inh. SaOS-2 full-length luciferase counterscreen, luminescence. inhibition, % at 8 µM. hit rate 77% among 6,200. AID 504607;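 active = mean inhibition at 8 µM reaching about 37%, which flags the compound as non-specific, limit read from the data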;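 also: p53-null SaOS-2 cells with luciferase driven by a doxycycline-inducible promoter; compound on cells about two nights before reading with doxycycline added after day one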
* marks the source's active call; other numbers are inactive results; / = not tested or not shown.

SMILES	Peg3 promoter	HIF-2a block	ABHD5-PLIN5 inh	KKLEB cytotox	Mdm2-MdmX inh	CF NFkB inh	Mdm2 MdmX conf	Full FLuc ctr
CCCCNC(=O)C(C1CCCCC1)N(CCN(C)C)C(=O)CCCN1C(=O)NC(c2ccc(-c3ccccc3)cc2)C(C(=O)OCc2ccccc2)=C1C (configuration not stated)	/	/	/	/	97*	/	57*	1
O=C(CSc1nnc(NC(=O)c2c(F)cccc2Cl)s1)Nc1ccccc1F	-27	-41	-1	-7	-7	2	/	/
O=C1NC[C@H](CCCCN2C[C@H](Cc3ccc(O)cc3)N(CCc3ccccc3)C(=O)C2=O)N(CCc2ccc(O)cc2)C1=O	/	10	10	/	/	/	/	/
Cc1ccc(Sc2c(CO)c(-c3ccccc3)nn2C)cc1	-5	7	0	-2	51*	32	47*	92*
S=c1nn[nH]c2ccccc12	0	-9	-1	2	/	-9	/	/
COc1ccc(-c2csc(NC(=O)CCn3cnc4ccccc4c3=O)n2)cc1OC	27	-36	0	6	58*	-33	2	/
CCCc1cc(=O)n2[nH]cc(-c3ccc(Cl)cc3)c2n1	57*	5	-3	-12	55*	36	53*	18
O=C(CCC1CCCN(C(=O)c2cccc(F)c2)C1)N1CCN(c2ccccn2)CC1 (configuration not stated)	0	18	6	2	4	-12	/	/
NC(=NCc1ccco1)NC(=O)c1ccccc1	-88	-59	-5	-5	6	14	/	/
CCOc1ccc(S(=O)(=O)N(CC)CC(=O)NCc2cccnc2)cc1C	7	11	1	5	31	3	/	/
CC(NCCC(c1ccccc1)c1ccccc1)c1ccccc1 (configuration not stated)	11	5	1	10	58*	-13	16	/
Cc1ccc(/C=C/C(=O)c2ccccc(=O)c2O)c(C)c1	-78	36	21	1	67*	-29	61*	19
CCCCCCCCN1C(=O)[C@H](CC(=O)NCC23CC4CC(CC(C4)C2)C3)C[C@@]2(C(=O)OCC)CCC=C12	/	-3	-6	/	/	/	/	/
CCOC(=O)c1sc(Nc2nc(C)cc(OC)n2)nc1C	8	-6	3	1	6	-23	/	/
CCCc1c(NC(=O)Nc2ccc(F)cc2)cnn1-c1ccc(Cl)cc1	35	-3	-2	10	61*	-13	32	/
O=C(CSc1nc2c(sc3ccccc32)c(=O)n1CCCN1CCCC1)NCC1CCCO1 (configuration not stated)	4	7	-7	0	6	-19	/	/
COc1ccccc1C(CC(=O)Nc1ccc(C)c(C)c1)c1ccc(OC(C)C)cc1 (configuration not stated)	15	19	-4	-9	23	-4	/	/
O=[N+]([O-])c1cc([N+](=O)[O-])c(Oc2cccc3ccccc23)cc1NN1CCCCC1	19	24	5	-12	/	18	/	/
COc1ccc(-n2nc(C(=O)NCC(=O)NCc3ccc(F)cc3)c3ccccc3c2=O)cc1OC	30	7	1	-8	80*	12	9	/
CCN(CC)c1ccc(/C=C/C(=O)c2cccnc2)cc1	10	23	12	1	-29	1	/	/
CN1CCCC(CN2c3ccccc3Sc3ccccc32)C1 (configuration not stated)	-10	-4	11	0	51*	8	19	/
O=C1c2ccccc2C(=O)C2OC12 (configuration not stated)	/	/	/	/	72*	/	31	44*
CN(C)CCCN(C(=O)c1sc2ccccc2c1Cl)c1nc2c(F)cccc2s1	-8	-8	3	-7	-22	6	/	/
CC(C)(C)/C(O)=C(/C#N)c1nc2ccccc2[nH]1	4	-6	-2	8	-9	1	/	/
CCOC(=O)N1CCN(C(C(=O)NC2CCCC2)c2cccc(OC)c2OC)CC1 (configuration not stated)	/	4	-13	/	/	/	/	/
SMILES	Peg3 promoter	HIF-2a block	ABHD5-PLIN5 inh	KKLEB cytotox	Mdm2-MdmX inh	CF NFkB inh	Mdm2 MdmX conf	Full FLuc ctr
COc1ccc2[nH]c3c(N4CCN(Cc5ccc6c(c5)OCO6)CC4)ncnc3c2c1	55*	26	3	-14	57*	2	19	/
COCCCNC(=O)c1ccc(Cn2c(=O)c3ccccc3n(Cc3ccc(C)cc3)c2=O)cc1	36	15	-1	0	56*	2	24	/
Cc1cc(C)n(CC(O)COc2ccccc2Br)n1 (configuration not stated)	-15	-51	-2	1	-1	9	/	/
COC(=O)c1ccc2[nH]c3cccc(/C(=C/c4ccccc4)c4ccccc4)c3c2c1	42	26	-5	-6	66*	14	11	/
CC(=O)c1c(C)[nH]c(C(=O)OCC(=O)Nc2cc(C(F)(F)F)ccc2N2CCOCC2)c1C	27	19	8	-14	51*	4	32	/
CCOCCOC(=O)c1[nH]c2c(c1C)C(=O)CC(c1cccs1)C2 (configuration not stated)	-7	-2	1	-11	54*	43	61*	92*
Cc1ccc2nc(NC(=O)c3cccc(-c4cc5ccccc5oc4=O)c3)sc2c1	/	/	/	/	81*	/	68*	105*
CC(=O)O[C@H]1C(=O)[C@@]2(C)[C@H]([C@H](OC(=O)c3ccccc3)[C@]3(O)C[C@H](OC(=O)[C@H](O)[C@@H](NC(=O)c4ccccc4)c4ccccc4)C(C)=C1C3(C)C)[C@]1(OC(C)=O)CO[C@@H]1C[C@@H]2O	-6	13	4	31	65*	22	64*	57*
Cc1cc(N/N=C/c2ccc(Cl)cc2Cl)nc(NCc2ccccc2)n1	-8	-9	-3	-2	71*	16	31	/
COc1ccc(OC)c(C2/C(=C(/O)c3ccc(C)cc3)C(=O)C(=O)N2Cc2ccco2)c1 (configuration not stated)	12	12	-5	5	-6	-2	/	/
CC1(C)CC(NC(=O)C2CCN(S(=O)(=O)c3cccc(C(F)(F)F)c3)CC2)CC(C)(C)N1	-4	12	11	-4	5	-10	/	/
CCOc1ccc(/C=N/NC(=S)Nc2c(C)cccc2C)cc1	27	29	-11	0	52*	-7	15	/
COc1ccc([C@@H]2[C@@H]3C(=O)N(C(C)(C)C)C(=O)[C@@H]3[C@]3(CC(C)C)C(=O)N(c4ccc(C(F)(F)F)cc4)C(=O)N23)cc1	11	10	-8	-6	74*	-21	76*	35
Cc1ccc(/C(N)=N/OC(=O)N2CCOCC2)cc1	-12	-55	-2	-10	95*	2	51*	126*
